# Source: the supplement of paper PMC12024424
# Where a name gives a salt, the structure may show the parent alone.
# Columns and labels:
# [1] = test system: Staphylococcus aureus Sa2 (MRSA, cystic fibrosis isolate); assay: growth reduction vs untreated control (OD550); higher = stronger antibacterial activity; conditions: 0.1 mM; 24 h
# Method: (§1)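 Single-dose screen of the MedChem Express Drug Repurposing Library (0.1 mM, 1% DMSO) against planktonic MRSA S. aureus Sa2 (CF isolate) in TSB in 96-well plates, 37 °C aerobic, 24 h. Assays were run in triplicate and repeated twice.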
# [2] = test system: Staphylococcus aureus Sa2 (MRSA, cystic fibrosis isolate); assay: growth reduction vs untreated control (viable cell count); higher = stronger antibacterial activity; extreme values may be limits of the assay; conditions: 0.1 mM; 24 h
# Method: as §1
Structure (SMILES),growth reduction [1],growth reduction [2]
CC(C(=O)O)c1ccc2c(c1)CC(=O)c1ccccc1S2 (stereo not given) [Zaltoprofen],96.7%,98%
CC(=O)O[C@@H]1CC[C@@]2(C)[C@@H](CC[C@]3(C)[C@@H]2C(=O)C=C2[C@@H]4[C@@H](C)[C@H](C)CC[C@]4(C)CC[C@]23C)[C@@]1(C)C(=O)O,100%,100%
O=C(Nc1ccc([N+](=O)[O-])cc1Cl)c1cc(Cl)ccc1O [Niclosamide],99.8%,100%
COc1cc([C@H]2C(C#N)=C(N)Oc3c2ccc(N)c3N)cc(Br)c1OC [Crolibulin],98.1%,100%
Oc1c(Cl)cc(Cl)cc1Sc1cc(Cl)cc(Cl)c1O [Bithionol],,100%
Nc1ncccc1-c1nc2ccc(-c3ccccc3)nc2n1-c1ccc(C2(N)CCC2)cc1 [Miransertib],97.6%,95%
N=C(N)c1ccc(OCCCCCOc2ccc(C(=N)N)cc2)cc1 [Pentamidine (isethionate)],100%,100%
CC(=C(CCOC(=O)C(C)C)SSC(CCOC(=O)C(C)C)=C(C)N(C=O)Cc1cnc(C)nc1N)N(C=O)Cc1cnc(C)nc1N (stereo in doubt) [Sulbutiamine],97%,97%
CC(=O)[C@]1(O)Cc2c(O)c3c(c(O)c2[C@@H](O[C@H]2C[C@H](N)[C@H](O)[C@H](C)O2)C1)C(=O)c1ccccc1C3=O [Idarubicin (hydrochloride)],98.1%,100%
Cc1cc(-c2nc(CN3CCNCC3)no2)cc2c1C(=O)N(Cc1ccc(OC(F)(F)F)cc1)C2,100%,100%
c1cn2cc(-c3ccc4cn[nH]c4c3)nc(Nc3ccc(N4CCOCC4)cc3)c2n1 [Entospletinib],100%,96%
Cc1cc(C2CCCCC2)n(O)c(=O)c1 [Ciclopirox (olamine)],99.3%,100%
O=C(CCCCCCNC(=O)c1cnc(N(c2ccccc2)c2ccccc2)nc1)NO [Ricolinostat],,100%
O=C(NC(=Nc1cc(C(F)(F)F)[nH]n1)Nc1cc(F)cc(Cl)c1)c1cccc(Cl)c1 [Parimifasor],100%,100%
COC(=O)[C@]12CCC(C)(C)C[C@H]1[C@H]1C(=O)C=C3[C@@]4(C)C=C(C#N)C(=O)C(C)(C)[C@@H]4CC[C@@]3(C)[C@]1(C)CC2 [Bardoxolone methyl],100%,100%
Cc1ccc(C(=O)c2cc(O)c(O)c([N+](=O)[O-])c2)cc1 [Tolcapone],,100%
O=C(O)c1ccc2nc(-c3cc(Cl)cc(Cl)c3)oc2c1 [Tafamidis meglumine],93.9%,98%
Clc1ccc(C(c2ccccc2Cl)C(Cl)Cl)cc1 (stereo not given) [Mitotane],100%,100%
CC/C(=C(/c1ccc(/C=C/C(=O)O)cc1)c1ccc2[nH]ncc2c1)c1ccc(F)cc1Cl [Brilanestrant],96.6%,100%
COC(=O)N[C@H](C(=O)N1CCC[C@H]1c1nc(-c2ccc3c(c2)O[C@@H](c2ccccc2)n2c-3cc3cc(-c4c[nH]c([C@@H]5CCCN5C(=O)[C@@H](NC(=O)OC)C(C)C)n4)ccc32)c[nH]1)C(C)C [Elbasvir],97.8%,100%
Fc1ccc(C(c2ccc(F)cc2)N2CCN(C/C=C/c3ccccc3)CC2)cc1 [Flunarizine (dihydrochloride)],94.4%,98%
COc1ccc2c(c1OCc1ccccc1)C[C@@H](C(=O)O)N(C(=O)C(c1ccccc1)c1ccccc1)C2 [Olodanrigan],,100%
CCOC(=O)[C@H](CCc1ccccc1)N[C@@H](C)C(=O)N1[C@H](C(=O)O)C[C@@H]2CCC[C@@H]21 [Ramipril],92.1%,92%
CN1C(=O)[C@@H](NC(=O)c2n[nH]c(Cc3ccccc3)n2)COc2ccccc21,90.3%,90%
CN(CCCCCCCCCCN(C)C(=O)Oc1cccc([N+](C)(C)C)c1)C(=O)Oc1cccc([N+](C)(C)C)c1 [Demecarium Bromide],100%,98%
COc1cc2c(Nc3ccc(Cl)c(Cl)c3F)ncnc2cc1OC[C@@H]1C[C@@H]2CN(C)C[C@@H]2C1 [Tesevatinib],100%,100%
CC1(C)CC[C@]2(NC(=O)C(C)(F)F)CC[C@]3(C)[C@H](C(=O)C=C4[C@@]5(C)C=C(C#N)C(=O)C(C)(C)[C@@H]5CC[C@]43C)[C@@H]2C1 [Omaveloxolone],100%,100%
